# An excerpt weighted towards active compounds, which were near 7.2% of everything screened.
# Bfl-1 A1 inh = inhibitors of the anti-apoptotic protein A1, read as caspase activation; actives 0.066% (n = 330,000); caspase activation, % (concentration not given with the values); MEF A1-2A-BIM cells, Caspase-Glo 3/7 luminescence, 3 h; percent of clofoctol response, vehicle zero;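 active = over half of replicate activation scores above 10%, or exactly half above 10 with the replicate mean above 10; inconclusive = replicate mean below 10 yet half the replicates above 10; inactive = over half of replicates below 10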
# ALR inh = inhibitors of human sulfhydryl oxidase ALR; P55789; purified ALR, DTT oxidation, H2O2 HRP-luminol luminescence; inhibition, % (no concentration beside the values); actives 3.8% (n = 290,000); AID 485317;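 active = mean replicate inhibition above about 79%, with every replicate also reaching it, limit read from the data; inconclusive = only one of the two criteria met; inactive = mean below limit and not every replicate reaching it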
# Target sequence (P55789 whole entry, looked up): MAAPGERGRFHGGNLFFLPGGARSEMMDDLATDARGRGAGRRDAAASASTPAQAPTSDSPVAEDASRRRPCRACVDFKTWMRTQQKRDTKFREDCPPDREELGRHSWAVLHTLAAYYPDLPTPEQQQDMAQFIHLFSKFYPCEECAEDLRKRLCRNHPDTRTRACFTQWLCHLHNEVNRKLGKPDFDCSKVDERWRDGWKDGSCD
# Mot1-301 SUMO = SUMOylation pathway inhibition by Mot1-301 growth rescue. S. cerevisiae Mot1-301 growth rescue, ATP luminescence, 38.5C; percent above DMSO median, 100 means doubled. growth rescue, % at 18.8 µM. actives 1% (n = 320,000). AID 2716;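 active = every valid replicate shows activation above 250% relative to neutral control wells; inactive = the rest, any valid replicate at or below 250%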;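 also: OY570 slx delta 5 strain wells were the positive control but not used for scaling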
# VLA-4 inh = inhibition in a human VLA-4 binding assay | P13612 | VLA-4 expressing cells, ligand binding flow cytometry | inhibition, % (about 7 µM as worked out from the volumes in the protocol) | actives 0.2% (n = 330,000); in the data active = inhibition above about 50%
# AHR act = activators of human aryl hydrocarbon receptor. P35869. AHR-responsive luciferase reporter cells, luminescence. activation, % at 5 µM. actives 2.5% (n = 320,000). AID 2796; in the data active = activation above about 47%;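 also: 0% = vehicle wells and 100% = reference agonist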
# Efflux pump inh = antifungal efflux pump inhibition, Nile Red retention; S. cerevisiae Candida pump triplex; inhibition, % at 10 µM; actives 0.44% (n = 330,000);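 active = plate passing quality check with inhibition over a set limit, or well fluorescence over plate mean plus 4 SD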;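 also: Nile Red retained in pooled yeast measured as flow cytometry median fluorescence; 0% = buffer negative control and 100% = Enniatin B positive control; higher means more Nile Red kept so more efflux inhibition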
# An asterisk follows results filed as active; i = inactive; ? = inconclusive; · = no result shown.
SMILES,Bfl-1 A1 inh,ALR inh,Mot1-301 SUMO,VLA-4 inh,AHR act,Efflux pump inh
O=C(/C=C/c1ccc(O)c(O)c1)OC(Cc1ccc(O)c(O)c1)C(=O)O (stereo not drawn),0,99*,40,9,0,0
CSCCC(NC(=O)c1cccc(C)c1)C(=O)OCC(=O)Nc1c(C)nn(-c2ccccc2)c1C (stereo not drawn),1,0,-19,-2,-2,0
O=c1[nH]c(CSc2ncn[nH]2)nc2ccccc12,0,-2,-15,-2,15,0
O=C(CS(=O)(=O)c1ccccc1)Nc1nc(-c2ccccc2)cs1,0,99*,i,6,26,0
CCc1cccc(NC(=O)CS(=O)Cc2nc(-c3ccc(C)cc3)oc2C)c1 (stereo not drawn),2,99*,7,11,2,0
Clc1ccc(-c2nc3ccncc3[nH]2)cc1,0,99*,-15,9,25,0
COc1cccc(-c2nc(CS(=O)CC(=O)NC(C)CCc3ccccc3)c(C)o2)c1 (stereo not drawn),-1,98*,-18,3,4,0
CC(C)(C)c1ccc(Oc2ccc(NC(=O)CCCC(=O)O)cn2)cc1,-1,91*,-6,22,-1,0
COc1ccc(Cc2nnc(SCC(=O)Nc3ccccc3C#N)o2)cc1,1,-2,15,-4,5,0
O=C(O)CCCC(=O)Nc1nc(-c2ccc(F)cc2)cs1,1,-1,-8,-6,0,0
O=C(CCC1CCCC1)N1CCC(N2CCCCCC2)CC1,0,5,·,14,-2,0
CCCc1cc(CNC(=O)C2CCC(=O)N(Cc3ccccc3OC)C2)on1 (stereo not drawn),1,-4,-8,-6,-1,0
CCOC(=O)Cc1csc(NC(=O)c2sc3nc4ccc(C)cc4cc3c2N)n1,1,99*,·,-75,5,0
COc1c(S(=O)(=O)n2nc(C)cc2C)ccc(Cl)c1Cl,0,-14,9,28,1,0
Cn1nc([N+](=O)[O-])c(C(C#N)c2nc3ccccc3n2C)c(Cl)c1=O (stereo not drawn),0,100*,484,-18,74*,1
NNC(=O)C1c2ccccc2Oc2ccccc21,0,-6,7,4,1,0
COC(=O)c1ccccc1-c1ccc(/C=N/NC(N)=O)o1,0,-11,-3,-6,2,0
CSc1nnc2n(C)c3c(c(=O)n12)C1(CCCC1)Cc1ccccc1-3,1,4,17,6,16,0
N/C(=N\OC(=O)c1ccc(Cl)cc1Cl)c1ccccn1,-6,1,-25,5,7,0
FC(F)(F)C1=CC(c2ccc(Br)cc2)=NCCN1,0,100*,-9,-5,0,0
COc1ccc(/C=C(/C#N)c2cccnc2)cc1OC,0,·,-6,-6,64*,0
Cc1ccc(-n2[nH]c(=O)c3cccnc32)cc1,0,97*,-12,6,64*,0
COc1ccc(NS(=O)(=O)c2ccc(N3CCCC3)c(N)c2)cc1,-1,92*,-13,7,0,0
O=C(O)c1cccc2c1-c1ccccc1/C2=N\Nc1ccccc1,-1,99*,52,-5,11,0
O=C(c1ccccc1)c1ccc(OCCCCN2CCCCC2)cc1,-1,3,4,14,3,0
COc1cccc(C2C=C(c3ccc(Br)s3)Nc3ncnn32)c1OC (stereo not drawn),0,1,·,6,9,0
COc1ccc(NC(=O)CN2CCN(C(C)=O)CC2)cc1S(=O)(=O)N1CCOCC1,-2,0,-2,13,0,0
O=C(NCc1ccco1)c1sc(=S)n2c1[nH]c(=O)c1ccccc12,0,98*,-3,0,5,0
COC(=O)c1ccccc1NC(=O)c1ccccc1OC,0,2,-20,6,5,0
Cc1sc(NC(=O)CSc2nc(O)cc(=O)[nH]2)nc1-c1ccccc1,0,99*,-6,-3,4,0

# High-throughput results as filed in PubChem.
